Compounds without any hit were thinned out: in the full panel of roughly 83,000, 20% have a hit.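 Compound tested at a single concentration for 48 hours in 96-well plates; a percent growth value below 10 was scored as active.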 Calls of active or inactive are those of the source.
What was measured:
Experiment in all cases: NCI-60 one-dose screen, 48 h (100 = growth as untreated, 0 = no growth, -100 = all killed)
Settings in all cases: 10 µM unless noted
DU-145 prostate = tested on: DU-145 prostate
K-562 leukemia = tested on: K-562 leukemia
MALME-3M melanoma = tested on: MALME-3M melanoma
MDA-MB-231 breast = tested on: MDA-MB-231 breast
RXF 393 renal = tested on: RXF 393 renal
SF-268 CNS = tested on: SF-268 CNS
SF-295 CNS = tested on: SF-295 CNS
SF-539 CNS = tested on: SF-539 CNS
UACC-257 melanoma = tested on: UACC-257 melanoma
M14 melanoma = tested on: M14 melanoma
HCT-15 colon = tested on: HCT-15 colon
HT29 colon = tested on: HT29 colon
SNB-75 CNS = tested on: SNB-75 CNS
SNB-19 CNS = tested on: SNB-19 CNS
U251 CNS = tested on: U251 CNS
PC-3 prostate = tested on: PC-3 prostate
SK-MEL-5 melanoma = tested on: SK-MEL-5 melanoma
UACC-62 melanoma = tested on: UACC-62 melanoma
LOX IMVI melanoma = tested on: LOX IMVI melanoma
SK-MEL-28 melanoma = tested on: SK-MEL-28 melanoma

Measured: growth

CCCn1cnc2c(c1=N)C(c1ccc(Cl)cc1)c1sc3c(F)cccc3c1O2 (stereo not given)
inactive: DU-145 prostate 82.2% | K-562 leukemia 29.1% | MALME-3M melanoma 49.8% | MDA-MB-231 breast 69.7% | RXF 393 renal 72% | SF-268 CNS 83.8% | SF-295 CNS 93.8% | SF-539 CNS 85.6% | UACC-257 melanoma 105% | M14 melanoma 70.7% | HCT-15 colon 40.9% | HT29 colon 20.8% | SNB-75 CNS 90.2% | SNB-19 CNS 87.5% | U251 CNS 59.8% | PC-3 prostate 65.8% | SK-MEL-5 melanoma 63.7% | UACC-62 melanoma 85.4% | LOX IMVI melanoma 82.3% | SK-MEL-28 melanoma 80.1%

COc1cc2nc3cc([N+](=O)[O-])ccc3c(NCCCNCCO)c2cc1OC
inactive: HCT-15 colon 41.2%
active: DU-145 prostate -31.2% | K-562 leukemia -19% | MALME-3M melanoma -82.6% | MDA-MB-231 breast -54.5% | RXF 393 renal -58.8% | SF-268 CNS -46.8% | SF-295 CNS -20.7% | SF-539 CNS -36.2% | UACC-257 melanoma -53.4% | M14 melanoma -66.5% | HT29 colon 1.17% | SNB-75 CNS -74.2% | SNB-19 CNS -19% | U251 CNS -45.5% | PC-3 prostate -66.8% | SK-MEL-5 melanoma -93.9% | UACC-62 melanoma -65.2% | LOX IMVI melanoma -63.7% | SK-MEL-28 melanoma -53.1%

COc1cc(C(=O)/C=C/c2c(-c3cccs3)nc3sc(C)cn23)cc(OC)c1OC
inactive: MDA-MB-231 breast 43.3% | SF-268 CNS 20% | HCT-15 colon 10.4% | SNB-19 CNS 15.5% | SK-MEL-28 melanoma 21.7%
active: DU-145 prostate -18.1% | K-562 leukemia 7.44% | MALME-3M melanoma -10.6% | RXF 393 renal -35.3% | SF-295 CNS 3.07% | SF-539 CNS -2.02% | UACC-257 melanoma 0.649% | M14 melanoma 1.71% | HT29 colon 3.69% | SNB-75 CNS -15.6% | U251 CNS 5.96% | PC-3 prostate 8.02% | SK-MEL-5 melanoma -56.5% | UACC-62 melanoma -38.7% | LOX IMVI melanoma 9.35%

O=C1c2c(c3c4cc(F)ccc4oc3c3[nH]c4ccccc4c23)C(=O)N1O
active: SF-539 CNS 2.46% | SK-MEL-5 melanoma -30% | UACC-62 melanoma 3.37% | LOX IMVI melanoma -25.3%
inactive: DU-145 prostate 31.8% | K-562 leukemia 26.1% | MALME-3M melanoma 28% | MDA-MB-231 breast 57.6% | RXF 393 renal 39.9% | SF-268 CNS 38.7% | SF-295 CNS 55.7% | UACC-257 melanoma 75.9% | M14 melanoma 28.6% | HCT-15 colon 33.2% | HT29 colon 31.4% | SNB-75 CNS 10.3% | SNB-19 CNS 26.7% | U251 CNS 24.5% | PC-3 prostate 32.3% | SK-MEL-28 melanoma 29%

[2H]C([2H])([2H])Oc1ccc(/C=C/C(=O)/C=C(/C=C/c2ccc(OC([2H])([2H])[2H])c(OC([2H])([2H])[2H])c2OC([2H])([2H])[2H])OB(F)F)c(OC([2H])([2H])[2H])c1OC([2H])([2H])[2H]
inactive: DU-145 prostate 68.8% | K-562 leukemia 29.3% | MALME-3M melanoma 57% | MDA-MB-231 breast 75.1% | RXF 393 renal 83.8% | SF-268 CNS 88.8% | SF-295 CNS 97.2% | SF-539 CNS 77.7% | UACC-257 melanoma 53.5% | M14 melanoma 61.2% | HCT-15 colon 39.6% | HT29 colon 38.5% | SNB-75 CNS 57.1% | SNB-19 CNS 83% | U251 CNS 47.7% | PC-3 prostate 67.6% | SK-MEL-5 melanoma 92.4% | UACC-62 melanoma 56.5% | LOX IMVI melanoma 13.2% | SK-MEL-28 melanoma 73.3%

CCOC(=O)c1c(NC(=S)Nc2ccc([N+](=O)[O-])cc2)sc2c1CCCCC2
inactive: DU-145 prostate 89.8% | K-562 leukemia 81.1% | MALME-3M melanoma 72.7% | MDA-MB-231 breast 79.7% | RXF 393 renal 85.6% | SF-268 CNS 89% | SF-295 CNS 87.2% | SF-539 CNS 92% | UACC-257 melanoma 70.4% | M14 melanoma 93.7% | HCT-15 colon 66.6% | HT29 colon 105% | SNB-75 CNS 86.6% | SNB-19 CNS 82.2% | U251 CNS 76.6% | PC-3 prostate 43.6% | SK-MEL-5 melanoma 42.6% | UACC-62 melanoma 47.8% | LOX IMVI melanoma 84.4% | SK-MEL-28 melanoma 85.5%

COc1ccccc1-c1nc2ccc3[nH]ncc3c2c2c1CCCC2
inactive: DU-145 prostate 73.5% | K-562 leukemia 83.3% | MALME-3M melanoma 99.2% | MDA-MB-231 breast 62.4% | RXF 393 renal 51.2% | SF-268 CNS 55.6% | SF-295 CNS 70.5% | SF-539 CNS 50.5% | UACC-257 melanoma 86.4% | M14 melanoma 76.3% | HCT-15 colon 88.6% | HT29 colon 67.5% | SNB-75 CNS 38.3% | SNB-19 CNS 85.6% | U251 CNS 96.7% | PC-3 prostate 82% | SK-MEL-5 melanoma 83.4% | UACC-62 melanoma 71.3% | LOX IMVI melanoma 80.5% | SK-MEL-28 melanoma 89.2%

Cn1ccnc1C(=O)/C=C/c1ccc(CC(=O)Nc2cc(F)c(F)c(F)c2)cc1
inactive: K-562 leukemia 12.6% | MALME-3M melanoma 83.2% | SF-268 CNS 15.5% | SF-295 CNS 51.5% | UACC-257 melanoma 80.2% | M14 melanoma 62.7% | HT29 colon 10.7% | SNB-19 CNS 20.3% | PC-3 prostate 26.1% | SK-MEL-5 melanoma 62.5% | UACC-62 melanoma 43.9% | SK-MEL-28 melanoma 93.5%
active: DU-145 prostate 3% | MDA-MB-231 breast 6.11% | RXF 393 renal -15.6% | SF-539 CNS -19.5% | HCT-15 colon 9.67% | SNB-75 CNS -3.33% | U251 CNS 8.83% | LOX IMVI melanoma -3.99%

COc1cc(/C=C2\C(=O)N(CCOc3cc(O)c4c(=O)cc(-c5ccccc5)oc4c3)c3ccccc32)cc(OC)c1O
inactive: DU-145 prostate 94% | K-562 leukemia 22.6% | MALME-3M melanoma 77.6% | MDA-MB-231 breast 64.2% | RXF 393 renal 85.9% | SF-268 CNS 70.6% | SF-295 CNS 86.6% | SF-539 CNS 69.9% | UACC-257 melanoma 104% | M14 melanoma 28.1% | HCT-15 colon 28% | HT29 colon 136% | SNB-75 CNS 44.9% | SNB-19 CNS 65.3% | U251 CNS 39.7% | PC-3 prostate 76.2% | SK-MEL-5 melanoma 68.1% | UACC-62 melanoma 24.6% | LOX IMVI melanoma 36.7% | SK-MEL-28 melanoma 83.6%

Cc1ccc(S(=O)(=O)N(CCC(=O)O)c2ccccc2)cc1
inactive: DU-145 prostate 111% | K-562 leukemia 93.4% | MALME-3M melanoma 142% | MDA-MB-231 breast 114% | RXF 393 renal 152% | SF-268 CNS 102% | SF-295 CNS 111% | SF-539 CNS 99.1% | UACC-257 melanoma 102% | M14 melanoma 107% | HCT-15 colon 102% | HT29 colon 110% | SNB-75 CNS 118% | SNB-19 CNS 109% | U251 CNS 102% | PC-3 prostate 101% | SK-MEL-5 melanoma 112% | UACC-62 melanoma 104% | LOX IMVI melanoma 97.3% | SK-MEL-28 melanoma 119%

CCN1C(=O)N(CC)C2C1NN=c1s/c(=C\c3ccc(F)cc3)c(=O)n12 (stereo not given)
inactive: MALME-3M melanoma 49.9% | MDA-MB-231 breast 24.1% | SF-268 CNS 53.3% | SF-295 CNS 13.6% | UACC-257 melanoma 56% | M14 melanoma 12.6% | HCT-15 colon 13.9% | SNB-19 CNS 28% | PC-3 prostate 25.4% | SK-MEL-5 melanoma 16.8% | UACC-62 melanoma 28.8% | LOX IMVI melanoma 20% | SK-MEL-28 melanoma 63%
active: DU-145 prostate -11.2% | K-562 leukemia 8.05% | RXF 393 renal 5.29% | SF-539 CNS -14.9% | HT29 colon 3.48% | SNB-75 CNS -1.81% | U251 CNS 9.98%

c1ccc(-c2nc(N3CCNCC3)c3oc(-c4ccccc4)nc3n2)cc1
inactive: UACC-257 melanoma 101%
active: DU-145 prostate -55.4% | K-562 leukemia 2.28% | MALME-3M melanoma -93.9% | MDA-MB-231 breast -87.1% | RXF 393 renal -81.4% | SF-268 CNS -48.8% | SF-295 CNS -73.6% | SF-539 CNS -95.9% | M14 melanoma -60.3% | HCT-15 colon -75.6% | HT29 colon -26.2% | SNB-75 CNS -95.9% | SNB-19 CNS -27.9% | U251 CNS -57% | PC-3 prostate -27.9% | SK-MEL-5 melanoma -93.3% | UACC-62 melanoma -82% | LOX IMVI melanoma -81.9% | SK-MEL-28 melanoma -95%

Cc1ccc(-c2nc(C#N)c(S(=O)(=O)n3nc(C)cc3N)o2)cc1
inactive: DU-145 prostate 108% | MDA-MB-231 breast 88.3% | RXF 393 renal 76.8% | SF-268 CNS 93.5% | SF-295 CNS 109% | SF-539 CNS 96.7% | UACC-257 melanoma 95.1% | M14 melanoma 48.8% | HCT-15 colon 49.2% | HT29 colon 50.1% | SNB-75 CNS 97.6% | SNB-19 CNS 97.5% | U251 CNS 95.4% | PC-3 prostate 85% | SK-MEL-5 melanoma 90% | UACC-62 melanoma 96.1% | LOX IMVI melanoma 56.4% | SK-MEL-28 melanoma 93.8%
active: K-562 leukemia -17.2% | MALME-3M melanoma -63.3%

c1ccc(Cn2cc3c(c2)-c2nc(Nc4ccccc4)ncc2CC3)cc1
inactive: DU-145 prostate 83.2% [100 µM] | K-562 leukemia 108% [100 µM] | MALME-3M melanoma 83.5% [100 µM] | MDA-MB-231 breast 65.2% [100 µM] | RXF 393 renal 48.6% [100 µM] | SF-268 CNS 76.9% [100 µM] | SF-295 CNS 57.6% [100 µM] | SF-539 CNS 64.3% [100 µM] | UACC-257 melanoma 98.2% [100 µM] | M14 melanoma 92.9% [100 µM] | HCT-15 colon 116% [100 µM] | HT29 colon 117% [100 µM] | SNB-75 CNS 63.7% [100 µM] | SNB-19 CNS 84.1% [100 µM] | U251 CNS 69.1% [100 µM] | PC-3 prostate 72.8% [100 µM] | SK-MEL-5 melanoma 79.4% [100 µM] | UACC-62 melanoma 82.7% [100 µM] | LOX IMVI melanoma 85.6% [100 µM] | SK-MEL-28 melanoma 92.5% [100 µM]
